# High-throughput results (PubChem BioAssay)
# Most compounds without a hit are left out; they make up all but 5.8% or so of the library.
# KB-3-1 tox – KB-3-1 parental cell cytotoxicity. KB-3-1 viability, CellTiter-Glo ATP luminescence, 72 h. Potency, µM (series often up to 46.1 µM), usual class: cytotoxic. actives 1.4% (n = 400,000). AID 1347075; also: % is scaled to controls: 0 for no effect and ±100 for the full control effect; nearly all actives have a fitted effect of over 60% in size
#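 Parental KB-3-1 adenocarcinoma cells in phenol-red-free DMEM with 10% FBS were pin-treated with compounds at several concentrations, incubated 72 h at 37 °C, and viability read by CellTiter-Glo luminescence; concentration-effect curves were fitted after normalization.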
# SW480 rereplic – inducers of DNA re-replication in SW480 colon cancer cells; SW480 DNA re-replication, Hoechst DNA content imaging, 48 h; Potency, µM (highest dose often 46.1 µM), inactives show at the top dose re-replication activation, hits mostly activators; actives 1.8% (n = 340,000); also: % of control where 0% means no effect; nearly all actives have a fitted effect of over 55% in size
#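 SW480 cells exposed to compounds for 48 hr at 37 C, 5% CO2, then Hoechst-stained 40 min. Nuclear DNA content imaged by fluorescence scanning (405 nm excitation, 500-530 nm emission); re-replication scored as increased high-intensity nuclei.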
# PINK1 modulator – changes PINK1 expression; actives 0.2% (n = 410,000); AID 624263; PINK1 immunofluorescence, high-content cytometry, 24 h; Potency, µM (top dose mostly 76.6 µM), for inactives: at the top dose activation (PINK1 increase), actives largely listed as activators; active = well fitted activation curve with a large enough effect; inconclusive = small, poorly fitted or top-dose-only effect; cell line not stated here; also: % of control where 0% means no effect; nearly all actives have a fitted effect of over 65% in size
#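 Stable cell line treated 24 h with compounds at 5 concentrations (CCCP controls), then fixed and immunostained for PINK1 plus nuclear and cell stains; PINK1 immunofluorescence quantified by laser-scanning microplate cytometry.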
# 12-LOX inh – inhibitors of human 12S-lipoxygenase ALOX12; P18054; purified 12hLO, xylenol orange hydroperoxide absorbance; Potency, µM (doses to about 108 µM), without a hit: top-dose activity change, negative = inhibition, actives largely listed as inhibitors; actives 1.1% (n = 580,000); also: % is scaled to controls: 0 for no effect and ±100 for the full control effect
# Target sequence (P18054 whole entry, looked up): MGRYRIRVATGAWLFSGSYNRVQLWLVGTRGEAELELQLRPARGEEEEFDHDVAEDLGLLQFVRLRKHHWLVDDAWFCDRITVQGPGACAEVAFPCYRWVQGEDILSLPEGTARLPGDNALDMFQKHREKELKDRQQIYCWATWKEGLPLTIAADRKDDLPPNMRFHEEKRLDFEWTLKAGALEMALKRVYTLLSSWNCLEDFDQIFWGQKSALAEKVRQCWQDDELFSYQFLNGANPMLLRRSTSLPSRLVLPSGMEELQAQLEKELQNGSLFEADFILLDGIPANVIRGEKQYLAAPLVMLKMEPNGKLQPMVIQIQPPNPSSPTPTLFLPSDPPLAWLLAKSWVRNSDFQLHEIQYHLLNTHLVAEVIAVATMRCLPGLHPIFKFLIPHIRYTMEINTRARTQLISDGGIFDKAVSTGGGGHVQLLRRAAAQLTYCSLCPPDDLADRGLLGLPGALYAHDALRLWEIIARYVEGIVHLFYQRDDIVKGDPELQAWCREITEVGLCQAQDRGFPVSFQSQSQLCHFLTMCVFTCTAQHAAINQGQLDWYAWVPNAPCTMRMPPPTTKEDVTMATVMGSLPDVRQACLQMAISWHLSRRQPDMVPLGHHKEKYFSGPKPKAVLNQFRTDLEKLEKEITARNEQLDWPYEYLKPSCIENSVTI
#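 Purified human 12hLO at 150 nM in 25 mM Hepes, 0.01% Triton X-100, pH 7.0, preincubated 15 min at room temperature with compound. Reaction started with 40 uM arachidonic acid, 30 min at room temperature. Hydroperoxide measured by Fe-xylenol orange, 573/405 nm absorbance ratio.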
# MCF10A rerep – inducers of DNA re-replication in MCF 10A breast cells; MCF 10A DNA re-replication, Hoechst nuclear intensity, 48 h; Potency, µM (highest dose often 46.1 µM), for inactives: at the highest dose activity, positive = re-replication, hits mostly activators; actives 2.9% (n = 350,000); AID 624296; also: % of control where 0% means no effect; nearly all actives have a fitted effect of over 50% in size
# KB-V1 MDR tox – kills drug-selected multidrug resistant KB-V1 cells; actives 3.4% (n = 400,000); KB-V1 MDR cells viability, CellTiter-Glo, 72 h; Potency, µM (highest dose often 46.1 µM), hits mostly cytotoxic; also: % is scaled to controls: 0 for no effect and ±100 for the full control effect; nearly all actives have a fitted effect of over 60% in size
#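 Compound-treated KB-V1 multidrug-resistant cells, 72 h, 37 degrees C; viability by CellTiter-Glo. Fitted qHTS curves give the values.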
# Numbers without * were called inactive; i = inactive; ? = inconclusive; / = not tested or not shown; [ ] = another dose, or the depositor's remark. Unless noted, calls follow the shape of the dose curve; as a rule, active = well fitted curve in the direction sought with a large enough effect; inconclusive = small, poorly fitted or top-dose-only effect, or another doubt; inactive = no such curve, though single readings can be large; an effect the other way counts as inactive or inconclusive. Potency is read from the fitted curve at half-maximal effect.
SMILES,KB-3-1 tox,SW480 rereplic,PINK1 modulator,12-LOX inh,MCF10A rerep,KB-V1 MDR tox
Cc1ccccc1Nc1sc(C(=O)c2ccccc2)c(N)c1C(=O)NCc1ccc(Cl)cc1,?,/,15.8µM*,-25.9%,/,?
O=C(NCc1cccs1)c1cc(Br)cn2ccnc12,/,/,/,-4.7%[176 µM],/,/
CCOc1ccccc1N1CC(c2nc3ccccc3n2CCOc2ccc(OC)cc2)CC1=O (centres undefined),i,/,2.7%,-25.5%,/,5.8µM*
CCOC(=O)/C(C#N)=C1/C=CN(c2ccccc2)C=N1,i,-2.5%,-1.1%,-14.1%,9.4%,i
CC1(C)CC[C@]2(C(=O)O[C@@H]3OC(CO)[C@@H](O)[C@H](O)[C@H]3O)CC[C@]3(C)C(=CCC4[C@@]5(C)CC[C@H](O[C@@H]6OC(C(=O)O)[C@@H](O)[C@H](O)[C@H]6O)C(C)(C)C5CC[C@]43C)[C@@H]2C1 (some centres undefined),i,-4.7%,7.0%,0.6%,18.4µM*,i
COc1cccc(CNC2CCCC2)c1OCc1ccccc1F,/,/,/,-15.8%,/,/
c1ccc(C2[C@H]3CN(Cc4cccnc4)[C@H](c4ccccc4)C34CC2(c2cccnc2)C4)cc1 (some centres undefined),?,-12.4%[9.22 µM],0.9%,17.1%,?,20.6µM*
Cc1cccc2nc(CSc3nc4ccccc4o3)cn12,?,4.2%,-2.1%,7.9%,22.9%,16.4µM*
O=C(O)CCC(=O)N1Cc2ccccc2CC2(CCN(Cc3cccnc3)C2)C1 (centres undefined),/,/,/,8.3%[6.33 µM],/,/
COc1ccc(CN2CCC3CC2c2cc(-c4cccc(C)c4)ccc23)cc1 (centres undefined),i,?,?,3.4%,9.2µM*,i
CC1CCN(CCCNC(=O)c2cc3c(s2)-c2ccccc2OC3)CC1,23.1µM*,84.1%,-1.1%,-5.6%,5.8µM*,i
CCOC(=O)c1cnc(SCc2nc(-c3ccccc3Cl)oc2C)nc1N,/,/,/,12.6%,/,/
CCC(Oc1ccccc1)C(=O)Nc1ccccc1C(=O)N1CCN(C)CC1 (centres undefined),i,0.2%,-1.3%,0.0%,-3.5%,i
Cc1ccc(Cc2c(-c3ccc(F)cc3)nc3c(Cl)cc(C(F)(F)F)cn23)cc1,?,/,2.7%,?,/,i
Cc1ccc(C(=O)Nc2cc(C(C)C)c(O)c(C(C)C)c2)cc1,?,-0.9%,1.5%,-11.1%,-2.0%,16.4µM*
Fc1ccc(Nc2cccc3nccnc23)cc1,i,-8.3%,1.5%,-0.6%,-1.9%,i
OC(COc1cccc2ccccc12)CN1CCN(c2ccc(Cl)cc2)CC1 (centres undefined),i,-14.8%,?,-6.0%,?,?
COCC(=O)Nc1ccc(N2CCOCC2)c(S(=O)(=O)Nc2ccccc2OC)c1,?,4.6%,-0.2%,?,1.5%,?
COc1cccc(NC(=O)[C@@H]2CCCN2C(=O)C2CCN(S(=O)(=O)c3ccc(C)cc3)CC2)c1,i,15.8%,30.1%[38.3 µM],0.0%,7.6%,18.4µM*
COC(=O)c1sccc1-c1ccc(C(=O)Nc2cccc(Cl)c2)o1,i,5.7%,12.0%,?,?,16.4µM*
COc1ccc(C2=NNC(=O)C2(C)Br)cc1 (centres undefined),i,-6.8%,-0.6%,44.7µM*,4.7%,i
CCCCCn1nc(C(=O)Nc2ccn(C)n2)c2ccccc2c1=O,/,/,/,15.1%,/,/
CCN(CC)C(=O)CSc1nnc(-c2cc(-c3ccc(Cl)cc3)nc3ccccc23)o1,i,0.9%,0.6%,-17.5%,8.8%,i
CCC1(C)C(C#N)C(=O)NC(=O)C1C#N (centres undefined),/,/,/,4.2%,/,/
